High-throughput results deposited in PubChem by several laboratories.
This excerpt belongs to a sample that is enriched for hits.
GIRK2 activator = Activates human GIRK2-containing potassium channels. 34,000 tested, under 10 active. HEK293 GIRK2/NPY4 cells, thallium flux fluorescence. P48051. activation (% efficacy), % for hits at 75 µM;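 active = primary screen hit, no activity in plain HEK293 cells, and in GIRK2-only cells above 5% efficacy rising with concentration; inactive = the rest, including fluorescent compounds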;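 also: efficacy is normalized control-subtracted fluorescence 15 s after thallium addition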
AMPAR-TARP mod = modulates AMPAR-stargazin complexes; calls only at 30 µM; O88602+P19491; actives 3.5% (n = 40,000); HEK293 GluA2+stargazin, membrane potential dye (FDSS), glutamate EC50; hits were called plate by plate, in both directions;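 active = any of four per-well response measures lying three or more SD from its plate-wide compound average, in either direction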
Target sequence (O88602 whole entry, looked up): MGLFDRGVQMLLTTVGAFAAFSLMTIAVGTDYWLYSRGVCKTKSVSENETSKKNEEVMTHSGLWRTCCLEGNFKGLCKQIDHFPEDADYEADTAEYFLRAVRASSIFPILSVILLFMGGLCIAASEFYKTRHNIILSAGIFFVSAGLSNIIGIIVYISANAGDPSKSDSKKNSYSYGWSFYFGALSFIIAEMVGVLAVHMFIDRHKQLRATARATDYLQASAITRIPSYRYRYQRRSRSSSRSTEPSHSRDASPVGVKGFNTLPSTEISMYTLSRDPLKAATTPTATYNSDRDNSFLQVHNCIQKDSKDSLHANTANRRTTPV
Target sequence (P19491 whole entry, looked up): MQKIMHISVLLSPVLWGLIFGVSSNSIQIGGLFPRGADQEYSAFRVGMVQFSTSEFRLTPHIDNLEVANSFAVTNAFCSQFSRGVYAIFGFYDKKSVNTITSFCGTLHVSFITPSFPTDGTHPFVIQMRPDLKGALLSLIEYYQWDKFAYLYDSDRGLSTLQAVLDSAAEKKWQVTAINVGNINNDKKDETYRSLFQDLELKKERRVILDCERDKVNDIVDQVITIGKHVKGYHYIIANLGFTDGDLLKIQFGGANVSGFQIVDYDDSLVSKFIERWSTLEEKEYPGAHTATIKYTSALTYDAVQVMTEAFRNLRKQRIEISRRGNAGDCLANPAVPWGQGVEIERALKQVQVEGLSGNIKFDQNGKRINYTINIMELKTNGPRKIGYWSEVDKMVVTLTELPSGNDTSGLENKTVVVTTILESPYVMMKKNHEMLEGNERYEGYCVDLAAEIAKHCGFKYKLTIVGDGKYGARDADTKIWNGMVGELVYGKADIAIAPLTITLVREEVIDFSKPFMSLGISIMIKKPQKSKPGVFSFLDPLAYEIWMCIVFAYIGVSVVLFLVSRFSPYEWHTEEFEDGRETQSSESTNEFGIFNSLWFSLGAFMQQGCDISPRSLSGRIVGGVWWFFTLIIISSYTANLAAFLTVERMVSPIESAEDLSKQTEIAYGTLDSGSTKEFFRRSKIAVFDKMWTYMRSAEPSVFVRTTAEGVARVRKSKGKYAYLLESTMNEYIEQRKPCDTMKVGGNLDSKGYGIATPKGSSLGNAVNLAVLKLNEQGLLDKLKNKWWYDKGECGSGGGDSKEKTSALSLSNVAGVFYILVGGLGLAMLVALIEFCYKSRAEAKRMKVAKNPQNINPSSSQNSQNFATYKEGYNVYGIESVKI
Large screens that a line does not name were inactive.

CCOc1ccc2ccccc2c1C(=O)NCCOc1ccccc1	AMPAR-TARP mod active
COc1ccccc1CNC(=O)CCc1csc(NC(=O)c2ccco2)n1	none
Cc1ccccc1C(=O)NCC(O)(c1ccccc1)C1CC1 (configuration not stated)	none (no result: GIRK2 activator)
COc1cc(C)ccc1OCC(=O)N1CCN(c2ccc3nnc(C)n3n2)CC1	AMPAR-TARP mod active
COc1ccc(Cl)cc1NC(=O)Cn1nc2ccc(Sc3ccccc3)nn2c1=O	none (no result: AMPAR-TARP mod)
Cc1cc(-c2nnc(NC(=O)c3ccc(S(=O)(=O)N(C)C)cc3)o2)nn1C	AMPAR-TARP mod active
COc1cccc(C(=O)Nc2nnc(-c3cc(C)nn3C)o2)c1OC	none (no result: AMPAR-TARP mod)
O=C(OCc1ccccc1)c1cc2cc(Br)cc(Br)c2oc1=O	none (no result: GIRK2 activator)
O=C(Nc1ccc(OC(F)(F)F)cc1)c1ccc(=O)n(Cc2c(F)cccc2Cl)c1	none
Cc1ccnc(C(=O)Nc2ccc(Nc3cc(N4CCOCC4)nc(C)n3)cc2)n1	none (no result: AMPAR-TARP mod)
C=CCn1c(N/N=C/c2cccc(OC)c2O)nc2c1c(=O)n(C)c(=O)n2C	AMPAR-TARP mod active (no result: GIRK2 activator)
O=C(NCc1cccs1)C(=O)NCC1CCN(C(=O)Nc2ccc(F)cc2)CC1	none
COc1ccc(OC)c(NC(=O)Cn2c(=O)n(C(C)C)c(=O)c3nscc32)c1	none
Cn1cc(C(=O)N2CCCCCC2)cc(NC(=O)c2cc(Cl)ccc2Cl)c1=O	none (no result: GIRK2 activator)
CCOc1ccc2ccccc2c1C(=O)NCC(c1ccc(OC)cc1)N1CCOCC1 (configuration not stated)	AMPAR-TARP mod active (no result: GIRK2 activator)
COc1ccc(OC)c2sc(NC(=O)c3ccnn3C)nc12	AMPAR-TARP mod active (no result: GIRK2 activator)
O=C1CC(c2nc3ccccc3n2Cc2ccc(F)cc2)CN1Cc1ccccc1 (configuration not stated)	AMPAR-TARP mod active (no result: GIRK2 activator)
CCOc1ccc(NC(=O)CSc2nc3c(-c4ccccc4)c[nH]c3c(=O)[nH]2)cc1	none (no result: AMPAR-TARP mod)
COc1ccc(C)c2sc(N(CCN3CCOCC3)C(=O)c3ccc(Cl)cc3)nc12	none (no result: GIRK2 activator)
CN1CCN(C(=O)C(=O)Nc2c3c(nn2-c2cccc(Cl)c2)CSC3)CC1	none
Cn1c(SCC(=O)Nc2ccc(F)cc2F)nc2c(-c3ccccc3)c[nH]c2c1=O	none (no result: AMPAR-TARP mod)
COc1ccc(-c2nnc(NC(C)=O)o2)c(OC)c1	AMPAR-TARP mod active (no result: GIRK2 activator)
CCOC(=O)NCc1nc2ccccc2n1Cc1c(F)cccc1Cl	none (no result: GIRK2 activator)
Cc1nc2c(sc3cccc(F)c32)c(=O)n1CC(=O)NC1CCCCC1	none (no result: AMPAR-TARP mod)
CSCCC(C)(O)CNS(=O)(=O)Cc1cccc(C)c1 (configuration not stated)	none
CCN(CC)CCNC(=O)C(=O)Nc1ccc([N+](=O)[O-])cc1	none (no result: GIRK2 activator)
Cc1ccnc(NS(=O)(=O)c2ccc(NC(=O)c3nc(-c4cnccn4)no3)cc2)n1	none
Cc1ccc(CNC(=O)C(=O)NCC(c2ccc(C)cc2)N2CCOCC2)cc1 (configuration not stated)	none
O=S(=O)(Nc1ccc(Br)cc1)N1CCOCC1	none (no result: GIRK2 activator)
O=C(NCCn1nc(-n2cccn2)ccc1=O)c1ccno1	none (no result: AMPAR-TARP mod)
COc1ccc2c(=O)c(Oc3ccc(C(=O)NCc4ccncc4)cc3)coc2c1	none
Cc1cc(-c2nnc(NC(=O)c3ccc(Cl)cc3)o2)nn1C	AMPAR-TARP mod active
CCOc1cccc2sc(NC(=O)c3c(C)cnn3C)nc12	none (no result: AMPAR-TARP mod)
COCCNC(=O)CSc1nnc(-c2cn(C)nc2OC)n1C	none
CC1(C)N=C(SCC(=O)Nc2ccc(F)cc2F)C(c2ccc(Cl)cc2)=N1	AMPAR-TARP mod active
COCC(C)(O)CNC(=O)c1ccc(Cl)cc1 (configuration not stated)	AMPAR-TARP mod active
COC(=O)c1ccc(CSc2c(CC(C)C)cnc3c2c(=O)n(C)c(=O)n3C)cc1	none (no result: GIRK2 activator)
COC(=O)Cn1c(=NC(=O)c2ccnn2C)sc2cc(C(C)C)ccc21	none
COc1cc(/C=C/C(=O)Nc2nncs2)cc(OC)c1OC	AMPAR-TARP mod active
CCC(=O)N1c2ccccc2NC2=C(C(=O)CC(C)(C)C2)C1c1ccc(OCc2ccccc2)cc1 (configuration not stated)	AMPAR-TARP mod active (no result: GIRK2 activator)
Cc1cc(C)c(S(=O)(=O)NCC2CCN(C3CCCC3)CC2)cc1C	none
COc1ccc(Cc2nc3ccccc3n2CC(=O)N2CCCCCC2)cc1OC	none
CC(=O)N1CCN(S(=O)(=O)CCCOc2cccc3c2OC(C)(C)C3)CC1	none (no result: AMPAR-TARP mod)
Cc1cc(NC(=O)C2CCCN(S(=O)(=O)c3ccc(Cl)cc3)C2)n(C(C)C)n1 (configuration not stated)	none
COc1cccc(N2CC(C(=O)NCCc3ccsc3)CC2=O)c1 (configuration not stated)	none (no result: AMPAR-TARP mod)
COc1ccccc1C1C=C(c2ccc(Cl)cc2)Nc2nc(NS(C)(=O)=O)nn21 (configuration not stated)	none (no result: GIRK2 activator)
COc1ccc(S(=O)(=O)CC(=O)Nc2nc(-c3cc(Cl)sc3Cl)cs2)cc1	AMPAR-TARP mod active
CCOCCSc1ccnc2c1c(=O)n(C)c(=O)n2C	AMPAR-TARP mod active (no result: GIRK2 activator)
Cc1cc(Cl)c(Cl)cc1S(=O)(=O)Nc1cccnc1	none (no result: GIRK2 activator)
